PubChem BioAssay (NCATS)
Results filed as inconclusive are left out. Activity calls are given as the source filed them. Unless noted, calls come from the whole dose curve; as a rule, active = well fitted curve in the direction sought with a large enough effect; inconclusive = small, poorly fitted or top-dose-only effect, or another doubt; inactive = no such curve, though single readings can be large; an effect the other way counts as inactive or inconclusive.

Assays:
[1] = Primary qHTS for inhibitors of La Crosse Virus (LACV) - induced cell death in SH-SY5Y cells (AID 1508616);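 note: top concentration of the series differs between compounds; 0% = infected DMSO wells and 100% = uninfected DMSO wells; higher means more rescue of cells from virus-induced death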
Outline: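 Rescue of virus-induced death was read as ATPLite luminescence after 6 days at 37C, scaled between DMSO wells with LACV and without virus. Cells were SH-SY5Y, 6000/well, infected at 0.01 MOI after compound addition.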

[2] = biological target: Calcium and integrin-binding protein 1 (Homo sapiens) (UniProt Q99828); assay: Primary qHTS for Identification of Calcium Integrin Binding Protein 1 (CIB1) Competitor (AID 1508620);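 note: GST tagged CIB1 binding a fluorescein labelled alphaIIb integrin peptide tracer; top concentration of the series differs between compounds; % is set by controls: 0 for no effect and ±100 for the full control effect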
Outline: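 Fluorescence polarization competition: GST-tagged CIB1 (1 uM final) preincubated with compound 15 min at room temperature, then FITC-labelled alphaIIb peptide (100 nM final) added. After 15 min at room temperature, polarization read at Ex 480/Em 540.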

[3] = Primary qHTS for small molecule stabilizers of the endoplasmic reticulum resident proteome: Secreted ER Calcium Modulated Protein (SERCaMP) assay (AID 1508630); note: % is set by controls: 0 for no effect and ±100 for the full control effect
Outline: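 The SH-SY5Y reporter protocol was run at 3 concentrations up to 38.3 uM (primary) or 11 concentrations (follow-up): 16 h compound, 100 nM thapsigargin for 4 h, then extracellular luciferase luminescence.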

[4] = A High-Content qHTS Against Drug Library for the Identification of Small Molecules that Inhibit DYT1 Early Onset Primary Dystonia-Associated Cell Pathology (AID 1645839; calls by dose curve; note: series mostly up to about 46 µM)
Outline: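 Cells were seeded and left for 24 h, then dosed with compound alongside tetracycline induction of mutant EGFP-TorsinA. They were incubated for 48 h, fixed in 4% paraformaldehyde, permeabilized and imaged for mislocalization (%pathology) and cell count.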

[5] = Counterscreen qHTS for small molecule stabilizers of the endoplasmic reticulum resident proteome: GLuc-NoTag assay (AID 1508627);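 note: series mostly up to about 76 µM; 0% = thapsigargin alone and -100% = DMSO vehicle control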
Outline: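 Counterscreen line: SH-SY5Y-GLuc-NoTag. Seed, 5 h; compound, 19 h; thapsigargin 100 nM, 4 h; 37C/5% CO2. Readout: secreted GLuc luminescence, coelenterazine 0.07x final, no lysis.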

[6] = Confirmatory qHTS for small molecule stabilizers of the endoplasmic reticulum resident proteome: Secreted ER Calcium Modulated Protein (SERCaMP) assay (AID 1508628); note: series mostly up to about 76 µM; % is set by controls: 0 for no effect and ±100 for the full control effect; nearly all actives have a fitted effect of over 40% in size
Outline: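 Reporter secretion upon ER calcium depletion (100 nM thapsigargin, 4 h, 37C) is measured as medium luminescence with coelenterazine, after 16 h compound pretreatment of SH-SY5Y-GLuc-SERCaMP cells; primary at three concentrations up to 38.3 uM, follow-up at 11 (up to 76.6 uM).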

[7] = Cell Viability qHTS for small molecule stabilizers of the endoplasmic reticulum resident proteome (AID 1508629); details: cell viability counter-screen, 100 nM thapsigargin for final 4 h;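 note: human SH-SY5Y neuroblastoma cells carrying the GLuc-SERCaMP reporter; compound exposure about 46 h in total before the viability read; % is set by controls: 0 for no effect and ±100 for the full control effect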

Calcium and integrin-binding protein 1 (Homo sapiens), sequence (Q99828 whole entry, looked up): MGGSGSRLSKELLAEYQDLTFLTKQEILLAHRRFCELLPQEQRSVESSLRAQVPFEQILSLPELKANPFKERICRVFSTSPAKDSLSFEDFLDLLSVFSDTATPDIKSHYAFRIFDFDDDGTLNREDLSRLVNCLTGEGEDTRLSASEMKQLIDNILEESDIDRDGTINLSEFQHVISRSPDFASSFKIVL

C[C@@H]1C[C@H]2[C@@H]3C[C@H](F)C4=CC(=O)C=C[C@]4(C)[C@@]3(F)[C@@H](O)C[C@]2(C)[C@@]1(O)C(=O)CO
inactive: outcome [1] | outcome [2] | Potency [3] | Potency [4]

CCN(CC)CCNC(C(=O)OCCC(C)C)c1ccccc1 (stereo not drawn)
inactive: outcome [1] | outcome [2] | Potency [3] | Potency [4]

CCOC(=O)c1ccc(O)cc1
inactive: outcome [1] | outcome [2] | Potency [3] | Potency [4]

O=c1[nH]c(=O)c2[nH]c(=O)[nH]c2[nH]1
inactive: activity change [1] 1.46% [at 0.858 µM] | outcome [2] | activity change, negative = inhibition [3] -1.24% [at 7.35 µM] | % pathology change, negative = correction [4] 7.44% [at 9.22 µM]

C[C@H]1O[C@H](O[C@H]2[C@H](O)[C@@H](O)[C@@H](O[C@H]3[C@H](O)[C@@H](O)[C@H](O)O[C@@H]3CO)O[C@@H]2CO)[C@H](O)[C@@H](O)[C@@H]1N[C@H]1C=C(CO)[C@@H](O)[C@H](O)[C@H]1O
inactive: outcome [1] | outcome [2] | Potency [3] | Potency [4]

CCCCCCCCCCCCCCCCCCOCC(O)CO (stereo not drawn)
inactive: outcome [1] | outcome [2] | Potency [3] | Potency [4]

CC(C)(C)C(=O)C(Oc1ccc(Cl)cc1)n1ccnc1 (stereo not drawn)
inactive: outcome [1] | outcome [2] | Potency [3] | Potency [4]

Nc1ccc(S(=O)(=O)NC(=O)c2ccccc2)cc1
inactive: outcome [1] | outcome [2] | Potency [3] | Potency [4]

CCOc1nc2cccc(C(=O)O)c2n1Cc1ccc(-c2ccccc2-c2nn[nH]n2)cc1
inactive: outcome [1] | outcome [2] | Potency [3] | Potency [4]

CC(O)COc1ccccc1 (stereo not drawn)
inactive: outcome [1] | outcome [2] | Potency [3] | Potency [4]

CCCCOc1cc(C(=O)OCCN(CC)CC)ccc1N
inactive: outcome [1] | outcome [2] | Potency [3] | Potency [4]

Cc1ncc([N+](=O)[O-])n1CC(O)CCl (stereo not drawn)
inactive: outcome [1] | outcome [2] | Potency [3] | Potency [4]

Nc1ccc(S(=O)(=O)Nc2ccccc2)cc1
inactive: outcome [1] | outcome [2] | Potency [3] | Potency [4]

N[C@@H](CSCCCO)C(=O)O
inactive: outcome [1] | outcome [2] | Potency [4]

CC1(C)S[C@@H]2[C@H](NC(=O)Cc3ccccc3)C(=O)N2[C@H]1C(=O)O (tested in a mixture with another compound)
inactive: outcome [1] | outcome [2] | Potency [4]

O=C(O)CC(O)C(=O)O (stereo not drawn)
inactive: outcome [1] | outcome [2] | Potency [4]

CC(O)CN(CCN(CC(C)O)CC(C)O)CC(C)O (stereo not drawn)
inactive: outcome [1] | outcome [2] | Potency [4]

O=C(O)c1ccccc1-c1ccc(C(F)(F)F)cc1
inactive: outcome [2] | Potency [3] | Potency [4]

COc1ccc2cc1Oc1cc3c(cc1OC)CC[N+](C)(C)[C@H]3Cc1ccc(cc1)Oc1c(OC)c(OC)cc3c1[C@@H](C2)[N+](C)(C)CC3
inactive: outcome [1] | outcome [2] | Potency [4]

Cc1cc2nc3c(=O)[nH]c(=O)nc-3n(C[C@H](O)[C@H](O)[C@H](O)CO)c2cc1C
inactive: outcome [1] | Potency [5] | Potency [6] | max response [7] 11.4% | Potency [4]

CCN(CC)CCSC(=O)C(c1ccccc1)c1ccccc1
inactive: outcome [1] | outcome [2] | Potency [4]

[Cl][In]([Cl])[Cl]
inactive: outcome [2] | Potency [4]

CC[C@@]1(c2ccccc2)NC(=O)N(C)C1=O
inactive: outcome [1] | outcome [2] | Potency [4]

CN1[C@@H]2CC(OC(=O)[C@H](CO)c3ccccc3)C[C@H]1[C@@H]1O[C@@H]12 (stereo partly drawn)
inactive: outcome [1] | Potency [4]

CC(C)(C(=O)O)c1ccc(C(O)CCCN2CCC(C(O)(c3ccccc3)c3ccccc3)CC2)cc1 (stereo not drawn)
inactive: outcome [1] | Potency [4]

COc1ccccc1O
inactive: outcome [1] | outcome [2] | Potency [4]

CCC(=O)Nc1ccc(O)cc1
inactive: outcome [1] | outcome [2] | Potency [4]

CC(C)(O)c1ccccc1CC[C@@H](SCC1(CC(=O)O)CC1)c1cccc(/C=C/c2ccc3ccc(Cl)cc3n2)c1
inactive: outcome [1] | Potency [4]

CCCCC/C(C=O)=C\c1ccccc1
inactive: outcome [1] | outcome [2] | Potency [4]
